Data taken from PubChem BioAssay AID449766 (NMMLSC, 2010).
Active and inactive are the calls of the source.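 The calls were made as follows: active = compound whose curve gives half-maximal concentration under 30 µM, top-dose inhibition above a set limit, tight estimate; inactive = the rest.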

The compounds below were run against Integrin alpha-4 (Homo sapiens) (UniProt P13612) (assay: VLA-4 allosteric modulator potency, dose response, cell-based, U937, HUTS-21 LIBS antibody, flow cytometry (AID 449766)). Settings: U937 cells, HUTS-21 LIBS mAb binding; series mostly up to 20 µM.
Chain of Integrin alpha-4 (Homo sapiens) (P13612 whole entry, looked up): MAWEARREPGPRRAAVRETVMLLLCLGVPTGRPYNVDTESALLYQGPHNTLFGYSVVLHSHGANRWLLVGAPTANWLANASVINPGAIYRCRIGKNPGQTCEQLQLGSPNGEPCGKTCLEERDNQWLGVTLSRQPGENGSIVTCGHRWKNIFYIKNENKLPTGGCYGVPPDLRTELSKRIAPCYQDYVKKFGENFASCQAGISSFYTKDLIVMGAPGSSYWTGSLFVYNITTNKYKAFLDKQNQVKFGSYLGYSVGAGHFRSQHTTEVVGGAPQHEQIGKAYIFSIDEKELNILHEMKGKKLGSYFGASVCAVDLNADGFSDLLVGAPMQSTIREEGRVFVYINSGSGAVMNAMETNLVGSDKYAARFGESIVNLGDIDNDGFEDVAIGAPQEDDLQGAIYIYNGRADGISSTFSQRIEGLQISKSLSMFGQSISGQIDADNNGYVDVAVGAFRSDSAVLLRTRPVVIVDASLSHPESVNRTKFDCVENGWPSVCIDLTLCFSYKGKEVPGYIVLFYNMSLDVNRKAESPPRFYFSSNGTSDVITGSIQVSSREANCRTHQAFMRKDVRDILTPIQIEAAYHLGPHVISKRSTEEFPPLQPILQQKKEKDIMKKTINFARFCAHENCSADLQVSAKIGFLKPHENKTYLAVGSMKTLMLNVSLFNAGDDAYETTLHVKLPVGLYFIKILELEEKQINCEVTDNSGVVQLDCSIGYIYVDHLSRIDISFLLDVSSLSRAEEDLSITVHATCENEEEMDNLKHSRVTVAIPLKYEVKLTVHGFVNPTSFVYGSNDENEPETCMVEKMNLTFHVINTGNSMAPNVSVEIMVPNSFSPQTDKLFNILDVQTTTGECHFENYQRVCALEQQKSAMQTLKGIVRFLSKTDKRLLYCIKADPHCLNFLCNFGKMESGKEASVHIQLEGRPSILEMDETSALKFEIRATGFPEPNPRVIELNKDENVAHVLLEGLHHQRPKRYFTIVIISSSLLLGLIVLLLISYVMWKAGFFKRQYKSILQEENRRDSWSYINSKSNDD

outcome, inactive:
Nc1cccc(S(=O)(=O)Nc2ccccc2)c1
COc1cc2c(cc1OC)C(c1ccc(Br)cc1)CC(=O)N2 (stereo not given)
Cc1ccc(NS(=O)(=O)c2ccc(-c3cnc(C4CC4)o3)cc2)c(C)c1
COc1cccc(C2CC(=O)Nc3cc(OC)c(OC)cc32)c1 (stereo not given)
COC(=O)[C@@H]1[C@@H](C#N)C2(c3ccccc3-c3ccccc32)N(c2ccc(Cl)cc2)N1C#N
Nc1cc(S(=O)(=O)Nc2ccc(Br)cc2)ccc1Cl
O=C(Oc1ccc(F)cc1C(=O)/C=C/c1cccs1)c1cccc([N+](=O)[O-])c1
COc1ccc(-c2sc3ccccc3c2-c2ccc(OCCN3CCOCC3)cc2)cc1
Cc1ccc(C)c(NC(=O)c2cc(S(=O)(=O)N3CCCCC3)ccc2N2CCOCC2)c1
O=C(c1ccccc1)c1cc([N+](=O)[O-])ccc1N1CCOCC1
Cc1ccc(S(=O)(=O)Nc2ccc(N(C)C)cc2)cc1
Cc1ccc(C(=O)c2cc([N+](=O)[O-])ccc2N2CCOCC2)c(C)c1
COc1ccc(C2=Nn3c(nnc3-c3ccc(OC)cc3)SC2)cc1
CC(C)Oc1ccccc1C1CC(=O)Nc2cc3c(cc21)OCO3 (stereo not given)
Cc1ccc(C(=O)c2cc([N+](=O)[O-])ccc2N2CCOCC2)cc1C
COc1ccc(C)cc1S(=O)(=O)Nc1cccc(C)c1
O=C(Nc1ccc(OC(F)F)cc1)c1cc(S(=O)(=O)N2CCCCC2)ccc1N1CCOCC1
COCCNC(=O)/C(C#N)=C/c1cccc(/C=C(\C#N)C(=O)NCCOC)c1
CCOc1cccc(C2CC(=O)Nc3cc(OC)c(OC)cc32)c1 (stereo not given)
COc1ccccc1-c1sc2cc3c(cc2c1-c1ccc(OCCN2CCCCC2)cc1)OCO3
COc1ccc(S(=O)(=O)Nc2c(F)cccc2F)cc1
CCOc1ccc(C(=O)c2cc([N+](=O)[O-])ccc2N2CCOCC2)cc1
CCOCCCNC(=O)/C(C#N)=C/c1cc(Br)c(O)c(Br)c1
COCCNC(=O)/C(C#N)=C/c1c(F)cccc1Cl
CCCCNC(=O)/C(C#N)=C/c1ccc(C(=O)OC)cc1
COc1cccc(-c2sc3ccc(OC)cc3c2-c2ccc(OCCN3CCCC3)cc2)c1
COCCNC(=O)/C(C#N)=C/c1ccc(C(=O)O)cc1
COc1ccc(-c2sc3cc4c(cc3c2-c2ccc(OCCN3CCOCC3)cc2)OCO4)cc1
CCCCN1C(=O)C(=O)c2cc(Cl)ccc21
COc1cc(NC(=O)c2cc(S(=O)(=O)N3CCCCC3)ccc2N2CCOCC2)cc(OC)c1
CCCOc1ccccc1C1CC(=O)Nc2cc3c(cc21)OCO3 (stereo not given)
Nc1ccc(NS(=O)(=O)c2ccccc2)cc1
COc1ccc(C2CC(=O)Nc3cc(OC)c(OC)cc32)cc1Br (stereo not given)

inhibition, inactive:
O=C(Nc1ccccc1Cl)c1cc(S(=O)(=O)N2CCCCC2)ccc1N1CCOCC1 -7.81% [at 0.25 µM]
CCOc1ccc(S(=O)(=O)Nc2cc(OC)ccc2OC)cc1 -4.93% [at 0.74 µM]
